# The whole screen tested about 360,000 compounds, of which about 9,100 (2.5%) were called active. Roughly 4% stayed inconclusive and do not appear here. Shown is part of a subset that was picked to be rich in actives. Values without a mark were called inactive. Rule as the data show it: active = max response below about -50%; inconclusive = no clear call, values can overlap the other calls; inactive = above that.
# Molecular target: D(3) dopamine receptor (Homo sapiens) (UniProt P35462)
# Test: qHTS of D3 Dopamine Receptor Antagonist: qHTS
# Details: D3R cells, DiscoveRx beta-arrestin luminescence, antagonist mode; active compounds read low
# From the text: D3 DARs represent a very important target for the treatment of several neuropsychiatric disorders. Indeed, one of the most promising therapeutic applications for the D3 DAR is in the area of addiction and related disorders. […] These findings have been observed with a number of addictive substances including cocaine, amphetamine, nicotine, and alcohol. […] Antagonism of the D3 DAR may also be therapeutic in the treatment of schizophrenia or psychosis. […] Since the D3 DAR is expressed in areas of the CNS associated with the control of mood and emotion, it has been hypothesized that selective antagonism of the D3 DAR may be effective in treating psychosis without inducing the motor side effects typically seen with D2 DAR antagonists.
# This part of the project aims to discover novel antagonist.
# NIH Chemical Genomics Center [NCGC]
# NIH Molecular Libraries Probe Centers Network [MLPCN]
# Assay Submitter (PI): David Sibley, NINDS
# Freshly passaged cells are plated in 1536 well white, solid bottom plates at a density of 1500 cells/well in 3microl of complete media. After an overnight incubation at 37 degrees C in 5% CO2, cells are loaded with 23nl of test compound from the compound library (as well as dopamine controls) using a 1536 pintool and incubated at 37 degrees C for 90 minutes. Two microliters of DiscoveRx reagent is then added to all cells, and they are incubated for an additional 30 - 60 minutes at room temperature. Following incubation, luminescence is measured on a ViewLux CCD-based luminometer reader using a 20 sec exposure time.
# % is scaled to controls: 0 for no effect and ±100 for the full control effect.
# Sequence of D(3) dopamine receptor (Homo sapiens) (P35462 whole entry, looked up): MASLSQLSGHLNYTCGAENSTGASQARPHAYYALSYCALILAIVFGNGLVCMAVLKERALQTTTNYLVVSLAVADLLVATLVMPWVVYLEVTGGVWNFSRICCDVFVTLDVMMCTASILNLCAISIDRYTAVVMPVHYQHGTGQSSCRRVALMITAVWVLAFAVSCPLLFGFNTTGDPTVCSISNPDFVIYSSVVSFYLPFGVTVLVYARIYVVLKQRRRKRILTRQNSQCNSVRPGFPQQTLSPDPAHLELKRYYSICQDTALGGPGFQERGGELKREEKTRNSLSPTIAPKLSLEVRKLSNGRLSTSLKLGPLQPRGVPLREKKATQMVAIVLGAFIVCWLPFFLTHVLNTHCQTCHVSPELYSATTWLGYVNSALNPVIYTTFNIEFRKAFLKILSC
row,SMILES,"max response, negative = inhibition"
1,CC(=O)N1CN2CN(C(C)=O)CC(C(=O)c3ccc(Br)cc3)(C2)C1,2.09%
2,Cc1nc2ccccn2c1P(=S)(N1CCCCC1)N1CCCCC1,12%
3,COC(=O)C[C@H]1CC[C@H]2NC[C@@H](O)COC[C@@H]2O1,0.0579%
4,CC(=O)C1(O)CCC2C3CCC4=C(Cl)C(=O)CCC4(C)C3CCC21C (stereo not drawn),-13.9%
5,O=C(N/N=C/c1c(O)n(C2CC2)c(=S)[nH]c1=O)c1ccccc1,-25.4%
6,COc1ccc(C2C=C(C)Oc3c2c(=O)oc2ccccc32)cc1OC (stereo not drawn),1.55%
7,COC(=O)CN(CCCl)P1(=O)OCCCN1CCCl (stereo not drawn),9.55%
8,CC(Cc1ccccc1)NCCC(c1ccccc1)c1ccccc1 (stereo not drawn),-75.4% (active)
9,Clc1cccc(Cl)c1Cl,-21.5%
10,CCC(=O)CC(c1ccc([N+](=O)[O-])cc1)c1c(O)c2ccccc2oc1=O (stereo not drawn),-88.6% (active)
11,c1ccc(N2Cc3ccccc3-n3nncc3C2)nc1,-20.4%
12,CCOC(=O)C1CN(C)CCC1=O (stereo not drawn),-50.3% (active)
13,C[C@]12CC[C@H](O)CC1=C([N+](=O)[O-])CC1C2CC[C@@]2(C)C1CC[C@@H]2O (stereo partly drawn),10.3%
14,CC(C)c1ccc(O)c(CN2CCN(c3ccccc3)CC2)c1,-71% (active)
15,CN(C)S(=O)(=O)c1cc(C(=O)N2CCC(C(=O)O)(c3ccccc3)CC2)ccc1Cl,-1.23%
16,CN1CCC(OC(=O)c2cccc(F)c2)CC1,-13.8%
17,CSc1ccc(C(=O)C2CCCN(Cc3ccn[nH]3)C2)cc1 (stereo not drawn),2.56%
18,CC1(C)Cc2c(C#N)c(N3CCNCC3)nc(-c3ccco3)c2CS1,-15.4%
19,COC(=O)C1=C(c2ccc(OCc3ccccc3)cc2)C[C@@H]2CC[C@H]1N2C(=O)NCc1ccc(Cl)cc1,-2.39%
20,O=C1NCN(c2ccccc2)C12CCN(C(c1cccs1)c1nnnn1C1CCCCC1)CC2 (stereo not drawn),-8.63%
21,CN(C)CCN(CC1CCCN(Cc2ccccc2F)C1)C(=O)Cc1ccc(F)c(F)c1 (stereo not drawn),-0.712%
22,CN1CCN(C(=O)COc2ccc(C(C)(C)C)cc2Br)CC1,0%
23,O=P(OC1=CCCCC1)(c1ccccc1)c1ccccc1,16.2%
24,CC(C)c1ccc(OCC(=O)N2CCCN(C)CC2)cc1,-7.58%

row,SMILES,"max response, negative = inhibition"
1,CC(C)c1ccc(OCC(=O)N2CCN(C)CC2)c(Br)c1,-52% (active)
2,Cc1ccc(P(=S)(c2ccc(C)o2)N2CCOCC2)o1,14%
3,CCOC(=O)[C@]12Cc3cc(OC)ccc3[C@H]1N(C(C)C)C(=O)c1ccccc12,0.502%
4,CCC/C(=N\O)c1c[nH]c2ccccc12,-19.7%
5,CCN1CCN(Cc2cc(OC)c3c(c2)OCO3)CC1,2.18%
6,CCN1CCN(C(=O)Cc2coc3cc(C)cc(C)c23)CC1,-9.21%
7,CN1CCN(Cc2ccccc2C(F)(F)F)CC1,-22.2%
8,COc1ccc(C(=O)C2CCCN(Cc3ccc(C)s3)C2)cc1OC (stereo not drawn),1.99%
9,Cc1ccc(-n2c(-c3ccc([N+](=O)[O-])cc3)nc3ccccc3c2=O)cc1,7.83%
10,Nc1ccc(C(=O)N/N=C2/CN3CCC2CC3)cc1,-6.03%
11,O=C(Cc1ccccc1[N+](=O)[O-])N1CCN(Cc2ccc3c(c2)OCO3)CC1,-4.07%
12,Fc1ccc(C2N3CCCN23)cc1 (stereo not drawn),17.3%
13,COc1ccc(-n2nnnc2C(c2cccc3ccccc23)N2CCC(n3c(=O)[nH]c4ccccc43)CC2)cc1 (stereo not drawn),117%
14,CC(C)CN1Cc2cc(N3CCCCC3)ccc2-n2nncc2C1,-13.6%
15,CCC(=O)OC(Cc1ccccc1)(c1ccccc1)C(C)CN(C)C (stereo not drawn),-66% (active)
16,Cn1c(O)c(C(=Nc2ccc(F)cc2)c2ccccc2)c(=O)n(C)c1=O,-8.88%
17,OC(Cn1c2ccccc2c2ccccc21)C[n+]1ccccc1 (stereo not drawn),-9.75%
18,Cc1ccc(CN2CCCC(C(=O)c3ccc4c(c3)OCO4)C2)cc1C (stereo not drawn),-74.3% (active)
19,CN(C)CC1Oc2ccccc2OC1(O)c1ccccc1 (stereo not drawn),-95.3% (active)
20,O=C1C2CCN(CC2)C1(CO)CO,5.89%
21,CC(=O)OC1C2(CC3N4C(=O)C5(CO)SSC4(CC31O)C(=O)N5C)OC(C)C(C)(C)C2=O (stereo not drawn),-98.1% (active)
22,O=C(CCN1CCCCC1)NCC(=O)Nc1ccc(Br)cc1C(=O)c1ccccc1,-29.9%
23,CCC1(CC(C)c2ccccc2)C(=O)NC(=O)NC1=O (stereo not drawn),6.61%
24,CCN1CC2C3CCC(C)(O3)C2C1 (stereo not drawn),-7.4%

# — PubChem BioAssay AID652054 (National Center for Advancing Translational Sciences (NCATS), 2013)
